Screening data from PubChem BioAssay.
Jurkat NFkB inh = inhibitors of the PMA/ionomycin-induced NF-kB reporter in Jurkat cells; PMA/ionomycin-induced NF-kB luciferase reporter, luminescence; hit rate 0.53% among 330,000; inhibition, % at 4 µM; in the data active means inhibition above about 50%
Gli-Sufu block = Gli-Sufu pathway antagonism. Sufu-KO-LIGHT fibroblasts, Gli luciferase reporter luminescence. inhibition, % at 5 µM. hit rate 0.74% among 340,000;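 active means inhibition above about 55%, limit read from the data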;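 further: 0% = DMSO-treated cells and 100% = wells with medium but no cells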
GalR3 antag = blocks the human galanin receptor 3; O60755; HEK293 GalR3-CNG cAMP membrane potential fluorescence; galR3 body fused to GalR1 C-terminus; inhibition, % at 3 µM; hit rate 0.44% among 360,000;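 active means inhibition above the screen-wide average plus 3 SD, cut at about 13% in these data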;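 further: forskolin and galanin both at EC90 stimulate the cells; cAMP rise reported by CNG channel membrane potential dye signal; 0% = forskolin plus galanin with DMSO and 100% = forskolin alone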
Target sequence (O60755 1-299 limits assumed): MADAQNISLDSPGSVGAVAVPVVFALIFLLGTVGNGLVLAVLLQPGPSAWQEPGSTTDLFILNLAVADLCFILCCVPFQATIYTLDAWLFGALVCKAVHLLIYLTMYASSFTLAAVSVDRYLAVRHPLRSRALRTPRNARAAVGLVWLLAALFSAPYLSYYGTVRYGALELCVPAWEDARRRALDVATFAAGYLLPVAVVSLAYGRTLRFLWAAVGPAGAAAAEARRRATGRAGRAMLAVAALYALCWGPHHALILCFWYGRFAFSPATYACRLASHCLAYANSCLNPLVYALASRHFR
697 NFkB inh = inhibitors of the PMA/ionomycin-induced NF-kB reporter in 697 B cells; 697 B-cell NF-kB luciferase reporter, 16 h; inhibition, % at 4 µM; hit rate 0.33% among 330,000; in the data active means inhibition above about 35%
NR2F2 inh = blocks human COUP-TFII nuclear receptor; P24468; HEK293T NGFI-A luciferase reporter, luminescence; inhibition, % at 8.6 µM; hit rate 0.7% among 370,000;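 active means inhibition above a per-plate cutoff, mean inhibition of test wells between control levels plus 3 SD, cut at about 38% in these data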;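 further: cells cotransfected with COUP-TFII expression vector driving the NGFI-A reporter; 0% = median of COUP-TF2 test wells and 100% = reporter-only cells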
Jurkat NFkB conf = inhibitors of the PMA/ionomycin-induced NF-kB reporter in Jurkat cells, retest | inhibition, % at 4 µM | hit rate 27% among 2,700 | Jurkat NF-kB luciferase, 16 h | shares compounds with Jurkat NFkB inh;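 active means inhibition reaching about 45% at 4 µM in either replicate, limit read from the data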;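 further: plate controls were PMA/ionomycin stimulated DMSO wells for no effect and unstimulated DMSO wells for full effect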
697 NFkB conf = lowers PMA/ionomycin-induced NF-kB signal in 697 B cells. shares compounds with 697 NFkB inh. inhibition, % at 4 µM. hit rate 35% among 2,000. 697 B-cell NF-kB luciferase, 16 h; in the data active means inhibition mostly above about 28%, no sharp cut-off; inactive means mostly below about 22%
Starred values were filed as active, the others as inactive; i = inactive; . = no result given. Hits are enriched below; roughly 2% of the tested compounds scored in any of these assays.

SMILES	Jurkat NFkB inh	Gli-Sufu block	GalR3 antag	697 NFkB inh	NR2F2 inh	Jurkat NFkB conf	697 NFkB conf
Cc1cc(C)cc(N2Cc3ccccc3C2)c1	-18	3	.	0	11	.	.
Cc1ccc(CN2CCC(CNC(=O)C3CCCN(c4ncnc5c4nc4n5CCCCC4)C3)CC2)cc1 (stereo not given)	36	31	-1	-44	20	.	.
CCC(C)(C)c1ccc(OCCCC[n+]2ccc(C)cc2)c(C(C)(C)CC)c1	54*	84*	2	81*	27	55*	44*
CC(/C=N/NC(=O)CSc1nnc(SCc2ccc(C)cc2)s1)=C\c1ccco1	.	.	.	.	9	.	.
C=CCNc1ncnc2c1cnn2-c1cccc(C)c1	-126	-85	-2	-143	-39	.	.
O=C(Nc1ccc2ccccc2c1)c1ccc(Cl)cc1Cl	-224	-123	-9	-347	-23	-153	-377
O=C(O)c1cccc(COc2ccc3c(c2)CCC3)c1	70*	-173	5	61*	-32	64*	45*
CCOc1ccc(-c2cc(C(=O)N/N=C/c3cccnc3)c3ccccc3n2)cc1	58*	-43	2	-393	-57	-4	-301
Cc1ccc(Nc2nc3ccccc3s2)cc1	-153	-71	-4	-288	-50	-124	-265
Cc1ccc(NC2=Nc3ccccc3CS2)cc1	-182	-25	-2	-331	-31	-141	-341
COc1ccc(-c2cn3ccc4ccccc4c3n2)cc1	-196	-126	-3	-334	-42	-93	-227
COc1cc([C@@H]2c3cc4c(cc3[C@H](O)[C@H]3COC(=O)[C@H]23)OCO4)cc(OC)c1OC	73*	47	.	-327	-57	62*	-96
O=C(Nc1ccc(N2CCCCC2)c(Cl)c1)c1cccnc1	-153	-45	-2	i	-72	-48	-267
O=C(OCC(F)(F)F)c1cccc(COc2ccc3ccccc3c2)c1	77*	-128	-1	58*	-56	42	33*
COc1ccc(OC)c2sc(N(CCCN(C)C)C(=O)c3ccc(S(=O)(=O)N4CCc5ccccc5C4)cc3)nc12	94*	.	.	31	.	23	.
Cc1nc2ccc(S(=O)(=O)NCC(=O)N(C)Cc3ccc(F)cc3)cc2s1	.	.	.	.	4	.	.
CCOC(=O)[C@]12CCCC3=C1N(CCC3)C(=O)[C@@H](CC(=O)NCc1cccc3ccccc13)C2	.	.	.	.	-2	.	.
O=C(C1CCCN(S(=O)(=O)c2cccc3nsnc23)C1)N1CCCCCC1 (stereo not given)	5	2	0	-10	6	.	.
O=C1C(=O)N(Cc2ccc(-c3ccc(Cl)nc3)cc2)c2ccc(OC(F)(F)F)cc21	.	.	.	.	-21	.	.
CCOC(=O)[C@]12CCCC=C1N(Cc1ccc(OC)cc1)C(=O)[C@@H]2CC(=O)NCc1ccccc1	.	.	.	.	16	.	.
COc1cccc(NC(=O)N2CC[C@@H]3[C@H]2c2cc(-c4cccc(C#N)c4)ccc2N(C)[C@@H]3CO)c1	.	.	.	.	-4	.	.
C=CC(=O)Nc1ccc(Nc2nc(NC3CCC(N(C)C)CC3)nc3c2ncn3C(C)C)cc1 (stereo not given)	100*	52	.	97*	.	97*	80*
Cc1ccc2[nH]c(-c3cccc(F)c3)cc(=O)c2c1	52*	24	5	-68	-95	45	.
O=C1N(c2ccccc2)CCN1c1ccccc1	-185	-103	-8	-269	-43	-111	-180
COc1ccc(C(=O)Nc2ccc3ccccc3c2)cc1	-167	-91	-3	-361	-15	-100	-449
SMILES	Jurkat NFkB inh	Gli-Sufu block	GalR3 antag	697 NFkB inh	NR2F2 inh	Jurkat NFkB conf	697 NFkB conf
O=C(NCc1ccco1)C1CC(c2cccc([N+](=O)[O-])c2)=NO1 (stereo not given)	15	-11	-5	10	0	.	.
CS(=O)(=O)Nc1ccc(C(=O)Nc2ccc3ccccc3c2)cc1	-158	-75	-3	-254	-47	-143	-317
O=C(Nc1ccc(N2CCN(C(=O)c3cccs3)CC2)cc1)c1cccc(F)c1	30	18	-7	-23	7	.	.
CCN(CC)c1ccc2cc(C(=O)Nc3ccccn3)c(=O)oc2c1	-156	-52	-2	-365	-45	-138	-284
c1ccc2c(-c3cnc4cccnn34)cncc2c1	.	.	-2	.	-6	.	.
O=C(Nc1ccc(Oc2cccnc2)cc1)C1CCN(Cc2ccc(F)cc2)CC1	27	16	-5	4	11	.	.
COc1cc(OC)cc(-c2nnc(Nc3nc4c(F)cccc4s3)o2)c1	6	0	-7	39*	8	.	28
Cc1ccccc1-c1cn(-c2ccccc2)c(=S)[nH]1	-2	20	-10	-9	3	.	.
CCN1C(=O)CS/C1=N\S(=O)(=O)c1ccc(Cl)cc1	12	5	-4	26	7	.	.
O=C(COc1ccc2c(c1)oc(=O)c1ccccc12)N[C@@H](Cc1ccccc1)C(=O)O	1	7	0	7	9	.	.
COc1ccccc1N1CCN(C(=O)C2CCCN(S(=O)(=O)c3ccc(C)cc3)C2)CC1 (stereo not given)	13	21	-5	-4	19	.	.
CC(C)(C)NC(=O)NC(=O)COc1ccc(Br)cc1Br	-210	-105	-2	-201	-39	-101	.
c1ccc2c3c([nH]c2c1)C1(CCCCC1)NCC3	-9	0	-5	7	-1	.	.
COc1cc(OC)cc(-c2nc3cc(C)ccc3o2)c1	-151	-89	0	-175	-65	-72	.
O=C(OCC(=O)N1CCC(c2ccccc2)=N1)c1ccc(Cl)s1	-172	-1	-5	6	-7	7	.
COc1ccc(-c2nc(-c3ccncc3)no2)c(OC)c1	-201	-52	-9	-380	-28	-98	-283
CC(C)C1CC(N(C)C)=CC(=S)N1 (stereo not given)	.	.	-8	.	33	.	.
CSc1nc(N2CCN(c3ccccc3)CC2)cc(N2CCN(c3ccccc3)CC2)n1	23	-8	-7	0	-5	.	.
CC(C)(C)c1ccc(-c2nc(-c3ccncc3)no2)cc1	-193	-39	-8	-355	-16	-69	-379
CC(=Nc1cccc(O)c1)c1sc2ccccc2c1O	-121	-9	-3	-185	-18	.	.
CC(=O)Nc1cc2ccccc2oc1=O	3	-4	-3	-9	-2	.	.
COCC(C)Nc1ncnc2c1cnn2-c1ccc(Cl)cc1 (stereo not given)	-175	-67	-1	-191	-57	-100	.
Cc1ccc(NC(CC(=O)c2ccccc2)C(=O)O)cc1Cl (stereo not given)	-204	-104	-7	-254	-35	-15	-22
CN1CCCN(C(=O)C2CCN(c3ncnc4c3sc3cccc(F)c34)CC2)CC1	.	.	.	.	-2	.	.
O=C(Nc1ccc(Cl)cc1)Nc1cccc(C(=O)O)c1	76*	-87	-1	53*	-40	44	32*
Cc1cccc2c1CCC1CN(Cc3ccccc3)S(=O)(=O)N21 (stereo not given)	.	.	.	.	-16	.	.
CC(=O)CC[C@H]1CC[C@]2(CCCN(S(C)(=O)=O)C2)O1	.	.	.	.	-8	.	.
COC(=O)/C(=C1/Oc2cc(C)oc(=O)c2S1)C(F)(F)F	69*	34	-6	-324	-3	11	-198
